This is an account of results in ChEMBL document CHEMBL4513216, “Probing the Open Global Health Chemical Diversity Library for Multistage-Active Starting Points for Next-Generation Antimalarials” (ACS Infect Dis, 2020).

Hit rate of the full screen: of about 69,000 compounds, about 8,600 (12%) showed an effect of 50% or more. What follows is part of a selection rich in strong results, with near analogues and random picks from the rest.

The test system of the assay is Plasmodium berghei. Briefly: Screen against P. berghei liver stage (PbLuc), transformed with Luciferase, at 10uM. The format is functional, HepG2. To be noted: tested at 10 uM.
In the case of `c1cc(CN2C[C@@H]3OCCN(CCN4CCCC4)[C@@H]3C2)co1`, the INHIBITION was 15.7%.
The figure for `Cc1ccccc1OC1CN(Cc2c(C)nc3ccccn23)C1` is 91.8%; for `COc1ccc(Cl)cc1C(=O)N1CCCC(c2cc(C)[nH]n2)C1` (configuration not stated) it is -2.53%; for `CN(C)Cc1ccnc(NS(=O)(=O)Cc2cccc(F)c2)c1` it is 27%.
Turning to `CSc1nccn1-c1cccc(C(=O)NCC(F)(F)F)c1`, the INHIBITION stood at 18.2%.
The figure for `Cc1ccc2c(c1)c(C)cc(=O)n2CC(=O)O` is 10.775%.
`COc1cc(C)nc(N2CCN(C(=O)CN(C)C(C)C)CC2)n1`: the INHIBITION worked out at 59.9%.
As for `COCCN1C(=O)CCC12CCCN(C(=O)CC1CC1)CC2` (configuration not stated), the INHIBITION is -15.9%.
The figure for `CCn1nc(C)cc1C(=O)OCCNC(=O)c1ccccc1` is -1.95%; for `CCN(C(=O)c1cccc2c1OCO2)c1ccc(Br)cn1` it is 2.65%.
The figure for `COCC(C)(O)CNC(=O)c1cc(-c2ccc(F)cc2)nn1C` (configuration not stated) is -89.3%; for `CCN(CCO)Cc1ccc(Br)c2cccnc12` it is 7.07%; for `CNC(=O)c1cc2c(nc1N(C)C)CCN(c1ncccn1)CC2` it is 63.8%.
In the case of `Cc1nccc(N2CCC(=O)N(CC3CC3)C(C(C)C)C2)n1` (configuration not stated) it was 27.2%; in that of `CN(Cc1ccccc1)CC(O)Cn1cnc2ccsc2c1=O` (configuration not stated), 56.6%.
`CCC(=O)N1CCC(c2nc3c(c(NC)n2)CN(C)CC3)C1` (configuration not stated): the INHIBITION is on record as -22.6%.
The figure for `CCCn1nnnc1CN1Cc2ccccc2CC1c1nnc(C)o1` (configuration not stated) is -25.6%; for `Cc1ccccc1C(NC(=O)CNC(=O)c1ccoc1C)C(C)C` (configuration not stated) it is -68.2%; for `O=C(Cn1nc(Br)nc1Br)N1CCOCC1` it is 15.5%.
As for `CNC(=O)N1CCC2(CC1)CN(C(C)C)Cc1cc(F)ccc12`, the INHIBITION was determined as 42.3%.
Regarding `Cn1cnnc1C1CCCN(C(=O)NCc2ccccc2)C1` (configuration not stated), the INHIBITION came to -33.7%.
The figure for `COCCN(C)C[C@@H]1CCC[C@@H]2CN(c3ncccn3)C[C@@H]21` is 26%; for `OCCN1CCC(F)(F)C2(CCN(c3cnccn3)C2)C1` (configuration not stated) it is 16.6%; for `CN(C)c1ccc(NC(=O)NCC2CCOC2)cn1` (configuration not stated) it is 77.85%.
Consider `Cc1[nH]c2cc(C3CCN(C(=O)c4ccccn4)CC3)nn2c(=O)c1C`, for which the INHIBITION came out at 29.55%.
In the case of `COc1cccc(CNc2nc(O)cc(C3CC(=O)N(C)C3)n2)c1` (configuration not stated) it was 17.1%.
In the case of `COC(=O)NCC(=O)N1CCCC1c1nc(-c2ccccc2F)c[nH]1` (configuration not stated) it was 60.3%; in that of `CC(O)CN1CCN(C(=O)c2ccc(N(C)C)nn2)CC1` (configuration not stated), 51.2%; in that of `COc1c(NS(=O)(=O)c2ccc(C)c(C)c2)c(C)nn1C`, 51.1%.
For `Cc1cc(C(=O)NS(=O)(=O)Cc2ccon2)c(C)o1`, the INHIBITION amounted to 44.2%.
For the molecule `CC(C)NC(=O)[C@]12COC[C@H]1CN(Cc1cnn(C)c1)C2`, the INHIBITION was found to be -1.36%.
In the case of `Cc1nc2c(c(NCC(O)c3ccccc3Cl)n1)CCNCC2` (configuration not stated) it was -32.6%; in that of `CCS(=O)(=O)N1Cc2[nH]nc(COCc3cccnc3)c2C1`, 58.3%; in that of `CCC(CN1CCCC1)NC(=O)Cc1c(C)[nH]c2cc(C)cc(C)c12` (configuration not stated), 6.32%.
In the case of `O=C(c1cncc(Br)c1)N1CCCc2ccc(F)cc21` it was 67.4%; in that of `Oc1cccc(CNC2CCN(CCc3ccncc3)CC2)c1`, 4.48%.
On to `Cc1ccc(N(CC(=O)N2CCCCC2)C(=O)C2COCCO2)cc1` (configuration not stated), for which the INHIBITION is reported as 11.6%.
In the case of `CCc1c(C(=O)O)nnn1-c1ccc(C)cc1C` it was 39.2%.
Turning to `CN1CCN(Cc2cn3c(n2)CN(Cc2cccnc2)CC3)CC1`, the INHIBITION came to 30.7%.
`COc1cccc(NC(=O)NCC(O)c2ccc(F)cc2F)c1` (configuration not stated): the INHIBITION amounted to -3.7%.
In the case of `c1cnn(CC2CN(c3ncnc4c3CCC4)CCO2)c1` (configuration not stated) it was -7.17%.
In the case of `CCc1noc(CN(CCS(C)(=O)=O)C(C)(C)C)n1` it was -37.1%.
In the case of `Cc1noc(C2CN(S(C)(=O)=O)Cc3ccnn3C2)n1` (configuration not stated) it was 50.7%; in that of `Cc1cccc(C(=O)Oc2cc(=O)n3cccc(C)c3n2)c1`, -51.1%.
Take `Cc1cnc(CN(C)C2CCN(Cc3nc4ccccc4s3)C2)o1` (configuration not stated): the INHIBITION was 15.3%.
On to `CCOCCCn1c(NC(=O)c2cnc(C)s2)nc2ccccc21`, for which the INHIBITION is 57%.
Take `c1ccc(CNc2ncc(CN3CC[C@@H]4CC[C@H](C3)N4)cn2)cc1`: the INHIBITION is listed as 30.3%.
As to `Cc1ccc(CN(Cc2ccccn2)C(=O)[C@H]2CC[C@@H](N)C2)s1`, the INHIBITION worked out at 60.8%.
`CC(C)c1cc(C2CCN(Cc3cc(F)cc(F)c3)CC2)[nH]n1`: the INHIBITION is 49.5%.
The figure for `CN1CCN(Cc2nc3ccccc3[nH]2)[C@H]2CS(=O)(=O)C[C@H]21` is -1.64%; for `O=c1oc2ccccc2n1CCN(CC1CCOC1)C1CC1` (configuration not stated) it is 51.3%.
For `CC(C)c1nnc2n1CCN(c1nc3ccccc3o1)C2`, the INHIBITION was 16.8%.
The figure for `CN(C)c1nc(NCCc2ccnn2C)ncc1F` is 42.3%; for `N[C@@H]1c2ccccc2C2(CCN(C(=O)c3ccccc3O)CC2)[C@H]1O` it is -5.395%; for `O=C(CC1CC1)N[C@@H]1CN(Cc2ccco2)C[C@@H]2CCCO[C@@H]21` it is -2.17%.
With `CC(C)c1noc(-c2ccc(-n3cnc(C(=O)O)c3)nc2)n1`, the INHIBITION was 2.49%.
In the case of `CC(C)c1ccc(OCCC(=O)N2CCC(C(N)=O)CC2)cc1` it was 32.2%.
The figure for `CC1CCN(CCCNS(=O)(=O)c2cc(F)cc(F)c2)CC1` is 51.4%; for `CCS(=O)(=O)NC[C@]12COC[C@H]1CN(Cc1ccccn1)C2` it is 4.27%.
In the case of `CN(C)c1cccc(C2CCN(C3COCC3O)CC2)n1` (configuration not stated) it was 26.7%; in that of `Cc1nnc(N2C[C@@H](OCC3CCCC3)[C@H]3OCCC[C@H]32)s1`, -36%; in that of `COCCN1CCCC2(CCN(c3ccsc3)C2=O)C1` (configuration not stated), 39.2%.
Take `Cc1cccc(CC2CCCN(C(=O)Cc3csc(C)n3)C2)n1` (configuration not stated): the INHIBITION is -8.12%.
The figure for `Cc1cc(C)n(C2CCN(S(C)(=O)=O)CC2)n1` is -0.232%.
In the case of `O=C(NC1CCN(c2cccc(C(F)(F)F)n2)CC1)C1CC1` it was 29%.
Regarding `Cc1occc1CN(C)C(=O)Nc1ccc(=O)n(C)c1`, the INHIBITION came to 44.3%.
Turning to `O=C(CN1CCCC1CC(=O)c1ccccc1)NCc1ccccn1` (configuration not stated), the INHIBITION was found to be 1.93%.
In the case of `CC(Cn1ccnc1)NC(=O)Nc1ccccn1` (configuration not stated) it was 29.95%; in that of `CC1c2ncc(Cn3cncn3)n2CCN1C(=O)N(C)C` (configuration not stated), 49%; in that of `COc1ccc(C(CNC(=O)c2c(C)noc2C)N(C)C)cc1` (configuration not stated), 50.75%.
Take `CN(C)Cc1nn(C)c2c1CN(C(=O)Nc1cccc(F)c1)C2`: the INHIBITION is recorded as -36.2%.
In the case of `O=C(c1ccoc1)N1CC[C@@H]2O[C@@H](COCc3ccncc3)CC[C@@H]21` it was 52%; in that of `CCC(=O)Nc1ccc2c(ccn2CC(=O)N(CC)CC)c1`, 8.4%.
The figure for `CN1CCCC1c1ccc(C(=O)N2CCc3ccccc3C2)s1` (configuration not stated) is 66.9%; for `O=C(c1sccc1C1CC1)N1CCN(c2cnccn2)CC1` it is 44%; for `COc1ccc(CN2CCC(C(N)=O)C2)c(Br)c1OC` (configuration not stated) it is -0.87%.
Turning to `CC(C)(C)c1nc(CN2CCCC2c2nnc3ccccn23)no1` (configuration not stated), the INHIBITION worked out at 57.2%.
